Assay results published in PubChem BioAssay (NCI).
This is part of a sample that, as a whole, favours compounds with a hit. Of some 83,000 tested, about 20% had one in any assay.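 Cell lines were cultured in 96-well plates, exposed to a single compound concentration, and assessed for percent growth 48 hours later.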 The source made the active and inactive calls. How the source made its calls: active means growth percent below 10; inactive means the rest.

Key:
Experiment in all cases: NCI-60 one-dose screen, 48 h (100 = growth as untreated, 0 = no growth, -100 = all killed)
Details in all cases: 10 µM unless noted
DU-145 prostate = test system: DU-145 prostate
K-562 leukemia = test system: K-562 leukemia
MALME-3M melanoma = test system: MALME-3M melanoma
RXF 393 renal = test system: RXF 393 renal
SF-268 CNS = test system: SF-268 CNS
SF-295 CNS = test system: SF-295 CNS
SF-539 CNS = test system: SF-539 CNS
UACC-257 melanoma = test system: UACC-257 melanoma
M14 melanoma = test system: M14 melanoma
HCT-15 colon = test system: HCT-15 colon
HT29 colon = test system: HT29 colon
SNB-75 CNS = test system: SNB-75 CNS
SNB-19 CNS = test system: SNB-19 CNS
U251 CNS = test system: U251 CNS
PC-3 prostate = test system: PC-3 prostate
SK-MEL-5 melanoma = test system: SK-MEL-5 melanoma
UACC-62 melanoma = test system: UACC-62 melanoma
LOX IMVI melanoma = test system: LOX IMVI melanoma
SK-MEL-28 melanoma = test system: SK-MEL-28 melanoma

Measured: growth

C=CCc1cc(C)ccc1NC(C(=O)NCC(=O)OC)c1ccccc1 (stereo unspecified)
inactive: DU-145 prostate 112% | K-562 leukemia 106% | MALME-3M melanoma 105% | RXF 393 renal 109% | SF-268 CNS 95% | SF-295 CNS 92.9% | SF-539 CNS 94.5% | UACC-257 melanoma 104% | M14 melanoma 96.6% | HCT-15 colon 91.8% | HT29 colon 98.4% | SNB-75 CNS 88.9% | SNB-19 CNS 105% | U251 CNS 97.8% | PC-3 prostate 89.1% | SK-MEL-5 melanoma 102% | UACC-62 melanoma 95.4% | LOX IMVI melanoma 103% | SK-MEL-28 melanoma 101%

COC1=C(C)C(=O)c2c(c(CCCl)c3n2CCC3OC(C)=O)C1=O (stereo unspecified)
inactive: K-562 leukemia 12.7% | SF-268 CNS 10.4%
active: DU-145 prostate -9.56% | MALME-3M melanoma -64.3% | RXF 393 renal -54.3% | SF-295 CNS -11.7% | SF-539 CNS -41.7% | UACC-257 melanoma -50.2% | M14 melanoma -46.3% | HCT-15 colon 1.95% | HT29 colon -15.6% | SNB-75 CNS -44.6% | SNB-19 CNS 1.56% | U251 CNS -9.94% | PC-3 prostate -10.6% | SK-MEL-5 melanoma -66.7% | UACC-62 melanoma -71% | LOX IMVI melanoma -34.8% | SK-MEL-28 melanoma -32%

O=C(O)c1cn(C2CC2)c2cc(N3CCN(C(=O)Nc4nc(-c5ccc(Cl)cc5)cs4)CC3)c(F)cc2c1=O
inactive: DU-145 prostate 11.4% | RXF 393 renal 41.6% | SF-268 CNS 20.6% | SF-539 CNS 14.7% | SNB-19 CNS 23.9% | U251 CNS 10.8% | SK-MEL-28 melanoma 39.4%
active: K-562 leukemia 8.49% | MALME-3M melanoma -20.2% | SF-295 CNS -3.25% | UACC-257 melanoma -12.5% | HCT-15 colon 7.05% | HT29 colon 5.06% | SNB-75 CNS 9.36% | PC-3 prostate -2.99% | SK-MEL-5 melanoma -60.3% | UACC-62 melanoma -4.17% | LOX IMVI melanoma -66.8%
